Data reported in PubChem BioAssay (Tox21).
“And” between values parts separate entries of the source, which are not always exact repeats. Identical values can stand only once. Inconclusive results are not listed. The source made the active and inactive calls. Unless noted, the call rests on the fitted dose curve; in most records, active means well fitted curve in the direction sought with a large enough effect in the repeat runs; inconclusive means weak or mixed curves; inactive means no such curve, though single readings can be large; an effect the other way counts as inactive or inconclusive.

Key:
[1] = qHTS assay to identify small molecule agonists of the hypoxia (HIF-1) signaling pathway - cell viability counter screen (AID 1224844; calls by dose curve; further: nearly all actives have a fitted effect of over 50% in size; further: potency means the concentration at half of the fitted maximal effect)
Outline: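 HRE-bla ME-180 cells, 2,000/well in 0.5% dialyzed FBS medium, treated 17 h at 37C with compounds. Viability read in the same wells as the bla reporter, by CellTiter-Glo luminescence after 30 min at room temperature.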

[2] = qHTS assay to identify small molecule agonists of H2AX - cell viability counter screen (AID 1224847; calls by dose curve; further: nearly all actives have a fitted effect of over 30% in size; further: potency means the concentration at half of the fitted maximal effect)
Outline: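 Viability of CHO-K1 (wild type) cells after 3 hr compound exposure was measured by CellTiter-Glo luminescence.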

[3] = qHTS assay to identify small molecule antagonists of the estrogen related receptor (ERR) signaling pathway from Tox21 library (AID 1224848); further: nearly all actives have a fitted effect of over 50% in size; further: potency means the concentration at half of the fitted maximal effect
Outline: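 Cells: ERR line, 2,000/well; 6 h preincubation 37 C/5% CO2. Cpd in DMSO via pin tool; 18 h, 37 C. ONE-Glo, 30 min RT, luminescence.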

[4] = qHTS assay to identify small molecule agonists of the estrogen related receptor (ERR) signaling pathway from Tox21 library (AID 1224849; calls by dose curve; further: nearly all actives have a fitted effect of over 15% in size); conditions: ERR reporter cell line, ONE-Glo luciferase, 18 h; at 92.4 µM (top of the series) unless noted
Outline: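 ERR reporter cells (NTP line) pre-incubated 6 hours at 37 C, then exposed to compounds for 18 hours at 37 C. ONE-Glo luciferase luminescence was read after 30 minutes at room temperature.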

[5] = qHTS RealTime-Glo MT Cell Viability Assay in HepG2 cells - 24 hour (AID 1224867); further: nearly all actives have a fitted effect of over 50% in size; further: potency means the concentration at half of the fitted maximal effect
Outline: (§1)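 HepG2 cells (600/well) were dispensed with RealTime-Glo reagents, incubated 5 h at 37 °C, then treated with compounds in DMSO for up to 40 h. Nonlytic NanoLuc luminescence reflecting viable cells was read at each stated time point.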

[6] = qHTS RealTime-Glo MT Cell Viability Assay in HEK293 cells - 32 hour (AID 1224868); further: nearly all actives have a fitted effect of over 50% in size; further: potency means the concentration at half of the fitted maximal effect
Outline: (§2)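 HEK293 cells seeded with NanoLuc/prosubstrate reagent, rested 5 h at 37 C, then dosed and kept at 37 C up to 40 h. Nonlytic real-time luminescence from viable cells read at 0, 8, 16, 24, 32 and 40 h.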

[7] = A CellTox Green Cytotoxicity Assay to monitor cytotoxicity in HEK293 cells - 0 hour (AID 1224869); further: nearly all actives have a fitted effect of over 50% in size
Outline: (§3)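 HEK293 cells, 600/well, were preincubated 5 hours and then exposed to compounds at 37 C for up to 40 hours. A cell-impermeant cyanine dye staining dead-cell DNA was read by fluorescence at 0, 8, 16, 24, 32 and 40 h time points.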

[8] = qHTS RealTime-Glo MT Cell Viability Assay in HepG2 cells - 40 hour (AID 1224870); further: nearly all actives have a fitted effect of over 50% in size; further: potency means the concentration at half of the fitted maximal effect
Outline: (§4)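 HepG2 cells mixed with RealTime-Glo MT reagents (NanoLuc plus cell-permeant prosubstrate) were seeded at 600 cells/well, incubated 5 h at 37 C/5% CO2, then pinned with compounds in DMSO; nonlytic luminescence tracked viability during 40 h treatment.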

[9] = A CellTox Green Cytotoxicity Assay to monitor cytotoxicity in HEK293 cells - 40 hour (AID 1224871); further: nearly all actives have a fitted effect of over 45% in size; further: potency means the concentration at half of the fitted maximal effect
Outline: as §3

[10] = qHTS RealTime-Glo MT Cell Viability Assay in HEK293 cells - 16 hour (AID 1224872); further: nearly all actives have a fitted effect of over 50% in size; further: potency means the concentration at half of the fitted maximal effect
Outline: as §2

[11] = qHTS RealTime-Glo MT Cell Viability Assay in HEK293 cells - 40 hour (AID 1224874); conditions: RealTime-Glo luminescence; max response: active compounds read low; further: nearly all actives have a fitted effect of over 50% in size; further: potency means the concentration at half of the fitted maximal effect
Outline: (§5)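 600 cells/well were plated with the nonlytic NanoLuc/prosubstrate reagent, pre-incubated 5 h, then given 23 nL of compound in DMSO. Incubation at 37 C for 40 h, with luminescence from viable-cell-reduced substrate read repeatedly from 0 h.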

[12] = A CellTox Green Cytotoxicity Assay to monitor cytotoxicity in HEK293 cells - 24 hour (AID 1224875); further: nearly all actives have a fitted effect of over 45% in size; further: potency means the concentration at half of the fitted maximal effect
Outline: as §3

[13] = qHTS RealTime-Glo MT Cell Viability Assay in HepG2 cells - 32 hour (AID 1224877); further: nearly all actives have a fitted effect of over 55% in size; further: potency means the concentration at half of the fitted maximal effect
Outline: as §1

[14] = A CellTox Green Cytotoxicity Assay to monitor cytotoxicity in HepG2 cells - 40 hour (AID 1224879); further: nearly all actives have a fitted effect of over 40% in size; further: potency means the concentration at half of the fitted maximal effect
Outline: (§6)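 HepG2 cells, 600/well, preincubated 5 h with CellTox Green dye, then exposed to Tox21 compounds in DMSO at 37 C for up to 40 h. Dead-cell DNA fluorescence read at the indicated time point.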

[15] = qHTS RealTime-Glo MT Cell Viability Assay in HEK293 cells - 0 hour (AID 1224880); further: nearly all actives have a fitted effect of over 45% in size; further: potency means the concentration at half of the fitted maximal effect
Outline: as §5

[16] = qHTS RealTime-Glo MT Cell Viability Assay in HepG2 cells - 8 hour (AID 1224873); further: nearly all actives have a fitted effect of over 55% in size; further: potency means the concentration at half of the fitted maximal effect
Outline: as §4

[17] = A CellTox Green Cytotoxicity Assay to monitor cytotoxicity in HepG2 cells - 16 hour (AID 1224876); further: nearly all actives have a fitted effect of over 45% in size; further: potency means the concentration at half of the fitted maximal effect
Outline: as §6

[18] = A CellTox Green Cytotoxicity Assay to monitor cytotoxicity in HepG2 cells - 24 hour (AID 1224878); further: nearly all actives have a fitted effect of over 45% in size; further: potency means the concentration at half of the fitted maximal effect
Outline: as §6

[19] = qHTS assay to identify small molecule agonists of the hypoxia (HIF-1) signaling pathway (AID 1224846; active means well fitted activation curve with a large enough effect in the signal ratio in the repeat runs, not every such curve was filed as active; the % refers to the signal ratio)
Outline: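 HRE-bla ME-180 beta-lactamase reporter cells in medium with 0.5% dialyzed FBS, pre-incubated 5 h then exposed to compounds 17 h at 37C, 5% CO2; reporter induction read with CCF4-AM FRET substrate.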

[20] = qHTS assay to identify small molecule agonists of H2AX (AID 1224845; active means well fitted activation curve with a large enough effect in the signal ratio in the repeat runs, not every such curve was filed as active; the % refers to the signal ratio; further: potency means the concentration at half of the fitted maximal effect)
Outline: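 Wild-type CHO-K1 cells plated overnight, then exposed 3 hr at 37C to compounds at 15 concentrations (0.76% DMSO). Lysed, then HTRF anti-pH2AX(S139)-cryptate/anti-H2AX-d2 detection after 24 hr at room temperature; emissions 665 and 620 nm.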
On the % scale 0 is the no-effect control and ±100 the full control effect.

O=C1C=CC(=O)c2ccccc21
inactive: activity change, positive = activation [4] -74.8% | Potency [7]
active: Potency [1] 11 µM | Potency [2] 20.1 µM | Potency [3] 27.3 µM | Potency [5] 21.9 µM | Potency [6] 5.49 µM | Potency [8] 24.5 µM | Potency [9] 3.89 µM | Potency [10] 5.49 µM | Potency [11] 4.9 µM | Potency [12] 6.92 µM | Potency [13] 24.5 µM | Potency [14] 12.3 µM | Potency [15] 12.3 µM

C[C@H]1CC[C@@H]2[C@@H](C)[C@H]3[C@H](C[C@H]4[C@@H]5CC=C6CC(O[C@@H]7O[C@H](CO)[C@H](O)[C@H](O[C@@H]8O[C@H](CO)[C@@H](O)[C@H](O)[C@H]8O)[C@H]7O[C@H]7O[C@@H](C)[C@H](O)[C@@H](O)[C@H]7O)CC[C@]6(C)[C@H]5CC[C@]34C)N2C1 (some centres not stated)
inactive: activity change, positive = activation [4] -50.4% | Potency [7]
active: Potency [1] 16 µM | Potency [2] 32.9 µM | Potency [5] 50.6 µM | Potency [6] 14.3 µM | Potency [8] 56.7 µM | Potency [9] 7.14 µM | Potency [10] 12.7 µM | Potency [16] 45.1 µM | Potency [11] 14.3 µM | Potency [12] 4.51 µM | Potency [17] 22.6 µM | Potency [13] 50.6 µM | Potency [18] 11.3 µM | Potency [14] 22.6 µM

CC(=O)c1cc(C(C)(C)C)cc2c1CCC2(C)C
active: Potency [9] 38.9 µM | Potency [12] 38.9 µM
inactive: Potency [1] | outcome [19] | Potency [3] | activity change, positive = activation [4] -2.02% | Potency [5] | Potency [7] | Potency [8] | Potency [16] | max response [11] -21.2% | Potency [13] | Potency [15]

Oc1ccc2ccc3cccc4ccc1c2c34
active: Potency [10] 15.5 µM | Potency [11] 13.8 µM | Potency [14] 54.9 µM
inactive: Potency [1] | outcome [19] | Potency [7]

N#CSCSC#N
inactive: activity change, positive = activation [4] -81.6% and -76.5% | Potency [15]
active: Potency [1] 17.8 µM and 8.62 µM | Potency [2] 51.6 µM and 50 µM | Potency [3] 27.9 µM and 60.5 µM | Potency [5] 50.1 µM and 19.3 µM | Potency [6] 12.6 µM and 21.7 µM | Potency [8] 50.1 µM and 21.7 µM | Potency [9] 19.3 µM | Potency [10] 12.6 µM and 15.3 µM | Potency [16] 21.7 µM | Potency [11] 11.2 µM and 21.7 µM | Potency [12] 54.4 µM | Potency [17] 56.2 µM and 24.3 µM | Potency [13] 50.1 µM and 19.3 µM | Potency [18] 50.1 µM and 19.3 µM | Potency [14] 39.8 µM and 17.2 µM

CN(C)c1ccc(N=Nc2ccccc2)cc1
inactive: Potency [1] | outcome [19] | Potency [5] | Potency [7] | Potency [8] | Potency [17] | Potency [13] | Potency [18] | Potency [14]

CN(C)CCc1c[nH]c2ccc(O)cc12
inactive: Potency [1] | Potency [2] | Potency [5] | Potency [6] | Potency [7] | Potency [8] | Potency [9] | Potency [10] | Potency [16] | max response [11] 2.26% | Potency [12] | Potency [17] | Potency [13]

O=C1c2ccccc2C(=O)C1C(=O)C(c1ccccc1)c1ccc(Cl)cc1 (configuration not stated)
inactive: Potency [2] | activity change, positive = activation [4] -59.3% | Potency [5] | Potency [6] | Potency [7] | Potency [8] | Potency [9] | Potency [10] | max response [11] -21.2% | Potency [13] | Potency [15]
active: Potency [1] 9.77 µM | Potency [3] 9.69 µM | Potency [17] 49 µM | Potency [18] 54.9 µM

CCCN(CC)CC1COC2(CCC(C(C)(C)C)CC2)O1 (configuration not stated)
inactive: Potency [1] | Potency [2] | Potency [5] | Potency [6] | Potency [7] | Potency [10] | Potency [16] | max response [11] -8.74% | Potency [12] | Potency [17] | Potency [13] | Potency [18] | Potency [14] | Potency [15]

Clc1ccc(-c2ccc(Cl)c(Cl)c2Cl)c(Cl)c1Cl
inactive: Potency [20] | Potency [3] | activity change, positive = activation [4] 6.41% | Potency [5] | Potency [7] | Potency [8] | Potency [9] | Potency [10] | Potency [12] | Potency [13] | Potency [18] | Potency [14] | Potency [15]

CCCCCCCCCCCCBr
inactive: Potency [20] | outcome [19] | Potency [2] | Potency [5] | Potency [6] | Potency [7] | Potency [8] | Potency [9] | Potency [10] | Potency [16] | max response [11] -12.1% | Potency [12] | Potency [17] | Potency [13] | Potency [18] | Potency [14] | Potency [15]

O=C(CCl)Nc1ccccc1
inactive: Potency [2] | activity change, positive = activation [4] -72.1% | Potency [5] | Potency [7] | Potency [8] | Potency [16] | Potency [12] | Potency [13] | Potency [18] | Potency [15]
active: Potency [20] 80 µM | Potency [3] 19.3 µM | Potency [11] 38.9 µM

O=C1NCN(c2ccccc2)C12CCN(CC1COc3ccccc3O1)CC2 (configuration not stated)
inactive: Potency [20] | outcome [19] | activity change, positive = activation [4] 0.381% [at 42.5 µM] | Potency [7] | Potency [8] | Potency [9] | Potency [12] | Potency [17] | Potency [13] | Potency [18] | Potency [14] | Potency [15]

CC(=O)[O-].[Tl+]
inactive: Potency [20] | outcome [19] | Potency [2] | Potency [5] | Potency [8] | Potency [9] | Potency [10] | Potency [12] | Potency [17] | Potency [13] | Potency [18] | Potency [14] | Potency [15]
active: Potency [11] 27.7 µM
